Source: PubChem (National Center for Advancing Translational Sciences (NCATS))
The list is not random: actives were taken first. Their share in the collection is about 1.4%.
EPAC1 ag: agonists of human EPAC1; O95398; Potency, µM (doses to about 154 µM), for inactives: at the highest dose activation, hits mostly activators; EPAC1 agonist qHTS, biochemical assay; response scale: 100% = response to 6.5 mM cAMP; hit rate 0.073% among 360,000; note: potency is the fitted concentration of half-maximal effect; nearly all actives have a fitted effect of over 60% in size
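Read-out is the fluorescence drop as BODIPY-GDP leaves Rap1B (480 nm excitation, 540 nm emission), recorded every 5 minutes over 30 minutes. Reactions held 100 nM EPAC1, 250 nM Rap1B–BODIPY-GDP and 50 uM GDP, with 6.5 mM cAMP setting full activation.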
EPAC2 ag: agonists of human EPAC2 (RAPGEF4). Q8WZA2. EPAC2 activation, biochemical qHTS; response scale: 100% = 6.5 mM cAMP response. Potency, µM (doses to about 154 µM), inactives show at the highest dose activation, actives largely listed as activators. hit rate 0.079% among 360,000; note: potency is the fitted concentration of half-maximal effect; nearly all actives have a fitted effect of over 50% in size
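Readout is BODIPY fluorescence (480 nm excitation, 540 nm emission), which falls as labeled GDP is exchanged off Rap1B. EPAC2 at 100 nM acted on 250 nM RAP1B-BODIPY-GDP with 50 uM GDP present.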
EPAC2 antag: EPAC2 (human) antagonism. hit rate 0.18% among 360,000. AID 720708. EPAC2 GEF exchange of Rap1B-BODIPY-GDP, fluorescence. Q8WZA2. Potency, µM (top dose mostly 114 µM), inactives show at the highest dose activity, negative = inhibition, usual class: inhibitors; note: potency is the fitted concentration of half-maximal effect; % is set by controls: 0 for no effect and ±100 for the full control effect; nearly all actives have a fitted effect of over 45% in size
KCNH2 3.1 inh: KCNH2 3.1 (human) potassium channel inhibition; U2OS KCNH2 3.1, thallium flux FluxOr; stronger effect = lower value; activity change, % (tested at about 1.8 µM); hit rate 0.95% among 340,000;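 active = maximum activity change below -70%; inconclusive = maximum activity change from -70% to -50%; inactive = maximum activity change above -50%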;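 note: thallium influx rate constant from kinetic fluorescence after stimulation buffer; % is set by controls: 0 for no effect and ±100 for the full control effect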
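Thallium flux read-out: FluxOr dye with Red40 quencher in HBSS/HEPES, 45 min at RT. Rate constants from kinetic reads were normalized to positive and negative DMSO controls. Cells: U2OS virally expressing the 3.1 isoform.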
hERG WT inh: inhibitors of human wildtype KCNH2 potassium channel; Q12809; U2OS, BacMam KCNH2, thallium flux FluxOr; stronger effect = lower value; activity change, % at 1.84 µM; hit rate 0.37% among 340,000; AID 720551;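 active = maximum activity change below -70%; inconclusive = maximum activity change between -70% and -50%; inactive = maximum activity change above -50%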; note: % is set by controls: 0 for no effect and ±100 for the full control effect
Target sequence (Q12809 whole entry, looked up): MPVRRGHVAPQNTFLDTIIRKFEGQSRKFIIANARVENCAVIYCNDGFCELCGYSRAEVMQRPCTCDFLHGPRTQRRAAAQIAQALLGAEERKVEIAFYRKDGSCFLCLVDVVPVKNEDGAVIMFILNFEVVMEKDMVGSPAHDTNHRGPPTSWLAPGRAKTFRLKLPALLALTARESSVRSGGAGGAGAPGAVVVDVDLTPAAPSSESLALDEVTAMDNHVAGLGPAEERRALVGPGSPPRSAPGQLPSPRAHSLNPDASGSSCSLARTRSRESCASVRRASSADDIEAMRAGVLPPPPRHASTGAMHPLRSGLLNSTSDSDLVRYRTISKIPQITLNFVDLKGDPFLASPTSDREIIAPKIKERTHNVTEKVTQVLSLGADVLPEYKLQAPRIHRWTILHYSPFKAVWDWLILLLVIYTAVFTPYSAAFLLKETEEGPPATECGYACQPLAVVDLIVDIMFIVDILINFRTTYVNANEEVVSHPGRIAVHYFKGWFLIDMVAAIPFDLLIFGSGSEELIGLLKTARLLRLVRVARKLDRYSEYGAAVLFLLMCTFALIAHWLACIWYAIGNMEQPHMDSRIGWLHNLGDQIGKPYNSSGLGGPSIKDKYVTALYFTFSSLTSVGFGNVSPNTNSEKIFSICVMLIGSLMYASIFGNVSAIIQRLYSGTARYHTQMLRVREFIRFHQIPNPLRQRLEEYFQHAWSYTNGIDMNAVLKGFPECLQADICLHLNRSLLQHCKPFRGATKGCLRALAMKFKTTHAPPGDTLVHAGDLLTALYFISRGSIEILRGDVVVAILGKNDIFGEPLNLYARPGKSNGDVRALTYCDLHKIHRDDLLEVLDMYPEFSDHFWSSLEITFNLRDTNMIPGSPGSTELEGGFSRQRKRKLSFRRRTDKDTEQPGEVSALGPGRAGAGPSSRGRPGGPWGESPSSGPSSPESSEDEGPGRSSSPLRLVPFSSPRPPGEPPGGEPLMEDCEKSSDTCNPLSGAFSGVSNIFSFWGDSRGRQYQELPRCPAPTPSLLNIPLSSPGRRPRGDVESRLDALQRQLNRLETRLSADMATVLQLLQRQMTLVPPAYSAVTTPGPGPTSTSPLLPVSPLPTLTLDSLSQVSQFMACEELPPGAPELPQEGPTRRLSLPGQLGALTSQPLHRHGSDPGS
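U2OS cells were transduced with wild-type KCNH2 virus (2.03 x 10^8 / mL) for 4 h at room temperature, then cultured overnight at 37 C. Thallium flux was read with FluxOr dye. Rate constants were normalized to DMSO controls.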
EPAC1 antagonist: EPAC1 (human) antagonism; EPAC1 GEF assay, Rap1b-BODIPY-GDP exchange fluorescence; Potency, µM (top dose mostly 115 µM), without a hit: at the top dose activity change, negative = inhibition, usual class: inhibitors; hit rate 0.14% among 360,000; O95398; AID 720709;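 note: potency is the fitted concentration of half-maximal effect; plate controls were vehicle for no effect and positive control for full effect; nearly all actives have a fitted effect of over 50% in size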
The depositor's hits bear a star; i = inactive; u = inconclusive; x = no result shown. Unless noted, calls come from the whole dose curve; as a rule, active = well fitted curve in the direction sought with a large enough effect; inconclusive = small, poorly fitted or top-dose-only effect, or another doubt; inactive = no such curve, though single readings can be large; an effect the other way counts as inactive or inconclusive.

SMILES | EPAC1 ag | EPAC2 ag | EPAC2 antag | KCNH2 3.1 inh | hERG WT inh | EPAC1 antagonist
Cc1ccccc1C(=O)Nc1c(C(=O)N(CCN(C)C)Cc2ccco2)oc2ccccc12 | -1% | 8% | 4% | -84* | -92* | -21%
O=C(O)COn1c(-c2ccccc2)nc2ccc(Cl)cc21 | -6% | 10% | -4% | 14 | i | 5%
Cn1c(CNC(=O)c2ccc3c(c2)OCO3)nnc1SCC(=O)Nc1ccc(F)cc1F | 5% | 13% | 0% | -10 | 1 | -12%
Cc1ccc(CNS(=O)(=O)c2ccc(-c3cnc(C4CC4)o3)cc2)cc1 | 5% | 11% | -6% | -89* | -14 | -8%
c1ccc(-c2nc3nonc3c3nc4ccccc4n23)cc1 | -4% | 5% | 12% | -80* | 5 | 11%
CCn1c(=O)c(C(=O)Nc2ccccc2C)c(O)c2ccccc21 | 3% | 10% | 2% | 14 | 8 | -6%
CCn1c(SCC(=O)Nc2nc(-c3ccccc3)cs2)nc2c1c(=O)n(C)c(=O)n2C | -5% | -5% | 10% | 5 | 0 | -7%
CC(=O)Nc1ccc(C=NNc2ccc(S(=O)(=O)Nc3ccccc3C(=O)O)cc2[N+](=O)[O-])cc1 | 1% | 4% | 50µM* | 7 | 4 | 79µM*
N=c1n(Cc2ccc(Cl)cc2)c2ccccc2n1CC(O)COc1ccccc1 (stereo not given) | 9% | 16% | -3% | -85* | u | -8%
CCOc1ccc(CN2CCN(Cc3cccn3-c3cccnc3)CC2CCO)cc1 (stereo not given) | 2% | -1% | 1% | 9 | -46 | -5%
COc1cc(-c2coc3c(C(=O)NCc4ccc(C(F)(F)F)cc4)cccc23)ccc1O | 1% | 0% | u | x | x | -12%
ON=C(CCc1ccccc1)c1ccccc1 | 7% | 9% | -11% | -16 | -3 | -11%
Cc1coc2c(C)c3oc(=O)c(CCC(=O)NCCCN4CCOCC4)c(C)c3cc12 | -13% | 1% | 11% | 11 | 0 | -5%
CCCNC(=S)NCc1ccc(Cl)cc1 | -2% | 14% | 1% | 15 | 1 | u
Nc1nc(-c2ccccc2Cl)cs1 | 6% | 3% | 14% | -71* | 4 | 12%
COc1ccc(NC(=O)c2ccc(C)cc2)c(OC)c1 | -3% | 10% | 0% | -154* | -170* | -10%
CCCc1c(C)[nH]c2ccc(C(=O)O)cc2c1=S | -11% | -2% | -2% | 4 | -82* | -24%
CCN(CC)c1ccc2cc(S(=O)(=O)c3ccc(Cl)cc3)c(=O)oc2c1 | 89µM* | -322% | 254% | 8 | -19 | 126%
CCN1CCN(Cc2ccc(NC(=O)c3cc(NC(=O)C(=O)c4c[nH]c5ccccc45)cc(OC)c3)cc2C(F)(F)F)CC1 | 0% | 4% | -2% | -9 | 18 | u
CCN1CCN(S(=O)(=O)c2ccc(OC)c(Br)c2)CC1 | 1% | -3% | 4% | 0 | -89* | 4%
CCC(=O)N1CCN(c2ccc(NC(=O)COc3ccc(C)cc3C)cc2)CC1 | 4% | 2% | -15% | 27 | -7 | -2%
CO/N=C/c1ccc(N2CCN(C(=O)c3ccc(F)cc3)CC2)c([N+](=O)[O-])c1 | 13% | 20% | -11% | -102* | 9 | -14%
OCCNc1nnc(-c2ccccc2)c(-c2ccccc2)n1 | 3% | 2% | 7% | -6 | 7 | 9%
Cc1ccccc1S(=O)(=O)NC(=O)C1(C)CCN1C(=O)COc1ccc(Cl)cc1 (stereo not given) | 1% | -1% | 8% | x | x | 11%
CC1(C)Cc2cccc(OCC(=O)Nc3cc(S(C)(=O)=O)ccc3Cl)c2O1 | -2% | 7% | -6% | -6 | 8 | u
SMILES | EPAC1 ag | EPAC2 ag | EPAC2 antag | KCNH2 3.1 inh | hERG WT inh | EPAC1 antagonist
N=C1/C(=C/c2coc3ccccc3c2=O)C(=O)N=C2SC(c3ccco3)=NN12 | 89µM* | 100µM* | 84% | -32 | -10 | 161%
Cc1nc(C(F)(F)F)ccc1C(=O)N1CCCC(C)(C(=O)O)C1 (stereo not given) | -11% | 6% | 2% | x | x | -13%
CCc1ccc(OCC(=O)c2c(O)c3ccccc3oc2=O)cc1 | 5% | -1% | -2% | -15 | -16 | -30%
O=C(COC(=O)c1ccccc1C(=O)c1ccccc1)NCCc1ccccc1 | 7% | 3% | u | -2 | -1 | 3%
Cc1occc1C(=O)N(C)CC1CCCN(CCc2ccccc2F)C1 (stereo not given) | -6% | 3% | -4% | -7 | 18 | 5%
COc1ccc(CN2CCN(Cc3cccc(Oc4ccccc4)c3)CC2)c(OC)c1OC | 0% | 11% | -28% | -73* | u | -13%
O=C(C[n+]1ccc2ccccc2c1)Nc1cc(C(F)(F)F)ccc1Cl | 17% | -2% | -2% | -82* | -47 | -4%
Cc1ccc(C)c(NC(=O)c2cc(-c3ccccc3O)n[nH]2)c1 | 1% | -1% | 5% | -81* | -6 | 12%
COC(=O)c1ccsc1NC(=O)CSc1nnnn1-c1ccccc1SC | 17% | 12% | 5% | -88* | -22 | 6%
C/C(=N\NC(=O)CSc1nc2ccccc2o1)c1ccc(O)cc1 | 3% | 2% | -2% | 28 | -2 | u
Cc1cc(C)c(C(=O)COC(=O)c2cc([N+](=O)[O-])ccc2N2CCOCC2)cc1C | -2% | -1% | 1% | -3 | -3 | 4%
COc1cc(C(=O)COC(=O)C2CCN(c3ccc(C(F)(F)F)cn3)CC2)ccc1OC(F)F | -2% | -3% | -27% | -79* | -7 | -5%
Cc1cccc(NC(=O)c2ccc(NCCc3ccccc3)c([N+](=O)[O-])c2)c1 | 5% | -14% | u | -189* | -16 | 16%
COc1ccc(-c2cc(C(F)(F)F)nc(SCC(=O)NCc3cnn(C)c3C)n2)cc1OC | 3% | 13% | -6% | 2 | -174* | 3%
CN(C)C1=NCCN1CCCCc1ccccc1 | 1% | 3% | -2% | 1 | -3 | -6%
Oc1ccc(C2=Nn3c(nnc3-c3ccco3)SC2)cc1O | -1% | 28% | u | -27 | 17 | 45µM*
CC[n+]1c(/C=C(\C)OC)sc2ccccc21 | 2% | 2% | -8% | 2 | 13 | -21%
COc1cc(NC(=O)c2c(OC)cccc2OC)ccc1NC(=O)c1cc2ccccc2o1 | 0% | 10% | 5% | 14 | 10 | -8%
